Hits are enriched below; roughly 21% of the tested compounds scored in any of these assays.
Pf growth 48h – Primary qHTS for delayed death inhibitors of the malarial parasite plastid, 48 hour incubation | Potency, µM (series often up to 28.7 µM), inactives show at the top dose activity change, negative = inhibition, most hits filed as inhibitors | AID 504832, 2011 | 5.9% of 310,000 active | P. falciparum luciferase growth in erythrocytes, 48 h; note: potency is the fitted concentration of half-maximal effect; % is set by controls: 0 for no effect and ±100 for the full control effect
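Here the parasites carry a stable luciferase gene and grow inside erythrocytes in Albumax-based RPMI medium with compound for one erythrocytic cycle. Activity is scored as loss of luminescent signal.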
Pf growth 96h – Primary qHTS for delayed death inhibitors of the malarial parasite plastid, 96 hour incubation; P. falciparum luciferase reporter growth, 96 h; 6.9% of 320,000 active; Potency, µM (top dose mostly 28.7 µM), for inactives: at the top dose activity change, negative = inhibition, actives largely listed as inhibitors; note: potency is the fitted concentration of half-maximal effect; % is set by controls: 0 for no effect and ±100 for the full control effect
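Luminescence readout: decreased luciferase signal marks inhibited growth of reporter-expressing P. falciparum in infected red cells (2% hematocrit, 0.05% parasitemia final), exposed to compound two generations (96 h, 37 C, 5% CO2).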
Shiga inhibitor – A qHTS for Small Molecule Inhibitors of Shiga Toxin | 9.2% of 290,000 active | Vero cells, Shiga toxin protein synthesis inhibition reporter | inhibition, % at 38.7 µM; in the data active = inhibition mostly above about 28%, no sharp cut-off; inactive = mostly below about 43%; note: 0% is about no effect
CHX counter – Cycloheximide Counterscreen for Small Molecule Inhibitors of Shiga Toxin; cell reporter, cycloheximide protein synthesis inhibition counterscreen; max response, %; 12% of 300,000 active; in the data active = max response mostly above about 13%, no sharp cut-off; inactive = mostly below about 14%; note: read at 38.3 µM for the half of the compounds with a filed dose; 0% is about no effect
* marks the source's active call; other numbers are inactive results; [ ] = remark or other dose. Unless noted, calls come from the whole dose curve; as a rule, active = well fitted inhibition curve with a large enough effect; inconclusive = small, poorly fitted or top-dose-only effect, or another doubt; inactive = no such curve, though single readings can be large or run the other way.

For COCCn1c(-c2cccs2)csc1=Nc1cccnc1 the results were Pf growth 48h -4%, Pf growth 96h inconclusive, Shiga inhibitor -28 and CHX counter 2.
For CC(=O)Nc1ccccc1C(=O)C(=O)Nc1ccc(C(=O)N2CCOCC2)cc1 the results were Pf growth 48h 81%, Pf growth 96h -20%, Shiga inhibitor 10 and CHX counter 7.
`COc1cccc(NC(=O)Cn2nnc(C(=O)NCCc3ccccc3)c2N)c1` gave Pf growth 48h inconclusive, Pf growth 96h inconclusive, Shiga inhibitor 2 and CHX counter 2.
Screening CCN1CCN(c2cc(C)c3cc(NC(=O)c4cccnc4Cl)ccc3n2)CC1 returned Shiga inhibitor -3 and CHX counter 1.
Screening C/C(=N\Nc1nc(C)cc(-c2ccccc2)n1)c1ccc(C)o1 returned Pf growth 48h 13µM*, Pf growth 96h 1µM*, Shiga inhibitor 7 and CHX counter 8.
`Cn1c(C(=O)OC(C(=O)NC2CCCCC2)c2ccncc2)cc2sccc21` (stereo not given) gave Pf growth 48h inconclusive, Pf growth 96h 1%, Shiga inhibitor 12 and CHX counter -1.
For CC(C)n1ncc2c(C(=O)N3CCN(c4ccc(F)cc4)CC3)cc(-c3ccccc3)nc21 the results were Pf growth 48h 12µM* and Pf growth 96h 12µM*.
CCC(C)(C)n1nnnc1C(c1cc2cccc(C)c2[nH]c1=O)N1CCN(C(=O)c2ccco2)CC1 (stereo not given) was read as Pf growth 48h 1.2µM*, Pf growth 96h 58%, Shiga inhibitor -16 and CHX counter -2.
`N#CC1=C(N)N2C(=C(C#N)C13CCCC3)Nc1ccccc12` gave Pf growth 48h 6%, Pf growth 96h inconclusive, Shiga inhibitor 51* and CHX counter 8.8*.
For COc1ccccc1N1C(N)=NC(N)=NC1(C)C the results were Pf growth 48h inconclusive, Pf growth 96h 10%, Shiga inhibitor 3 and CHX counter -3.
Screening COc1cccc(NC(=O)c2ccc3nsnc3c2)c1 returned Pf growth 48h 141%, Pf growth 96h 42%, Shiga inhibitor 78* and CHX counter 28*.
For Cc1ccc(NC(=O)CSc2nncs2)cc1Cl the results were Pf growth 48h 23% and Pf growth 96h -26%.
Screening COC(=O)c1ccc(NC(=O)c2ccc(OC(C)=O)c(OC)c2)cc1 returned Pf growth 48h 184%, Pf growth 96h -23%, Shiga inhibitor 48* and CHX counter 33*.
COC(=O)c1ccc(NC(=O)Nc2ccc(F)cc2F)cc1 was read as Pf growth 48h 246%, Pf growth 96h 8%, Shiga inhibitor 143* and CHX counter 37*.
Screening CCC(=O)Nc1cc2c3c(c1)CCN3C(=O)CC2 returned Pf growth 48h 8%, Pf growth 96h 21%, Shiga inhibitor -6 and CHX counter -6.
`CCC(=O)Nc1ccc(C(=O)N/N=C/c2ccc([N+](=O)[O-])cc2)cc1` gave Pf growth 48h -5%, Pf growth 96h inconclusive, Shiga inhibitor 1 and CHX counter -2.
For CC(C)Sc1nc2ccccc2[nH]1 the results were Pf growth 48h -13%, Pf growth 96h 2%, Shiga inhibitor 28 and CHX counter 8.
`Cc1ccc(-c2[nH]ncc2/C=N/n2c(COc3ccccc3)nc3ccccc3c2=O)cc1` gave Pf growth 48h 12µM*, Pf growth 96h 10µM*, Shiga inhibitor 42 and CHX counter 29*.
CC(C)(C)c1ccc(-c2noc(C(=O)NN)n2)cc1 was read as Pf growth 48h -8%, Pf growth 96h 2%, Shiga inhibitor 20 and CHX counter 2.
`COC(=O)c1ccc(N=NN2CCCCCC2)cc1` gave Pf growth 48h 191%, Pf growth 96h 9%, Shiga inhibitor 88* and CHX counter 79*.
C/C(=N\NC(=O)C(=O)Nc1ccc(C)c(Cl)c1)c1ccncc1 was read as Pf growth 48h 17%, Pf growth 96h -16%, Shiga inhibitor -2 and CHX counter 1.
O=c1cc(-c2ccco2)oc2ccc(Cl)cc12 was read as Pf growth 48h 40%, Pf growth 96h -4%, Shiga inhibitor 28 and CHX counter 1.
For Cc1ccnc(NC(=O)c2ccc(N3C(=O)CCC3=O)cc2)c1 the results were Pf growth 48h 107%, Pf growth 96h 22%, Shiga inhibitor 49* and CHX counter 45*.
Screening COC(=O)c1sccc1NC(=O)CC1C(=O)NCCN1C(=O)c1ccc(C)c(C)c1 (stereo not given) returned Pf growth 48h 6%, Pf growth 96h 27%, Shiga inhibitor -6 and CHX counter 1.
Screening Fc1ccc(-c2nnsc2Sc2ccccn2)cc1 returned Pf growth 48h 29%, Pf growth 96h 9%, Shiga inhibitor 67* and CHX counter 34*.
`Cc1ccsc1/C=N/Nc1nc(Cl)c(Cl)cc1Cl` gave Pf growth 48h -8%, Pf growth 96h 156%, Shiga inhibitor 45 and CHX counter 41*.
`CN(C(=O)COC(=O)CCC1CCCCC1)c1c(N)n(Cc2ccccc2)c(=O)[nH]c1=O` gave Pf growth 48h 0% and Pf growth 96h 20%.
Screening COc1cccc(C(=O)NN=C2CCCC2)c1 returned Pf growth 48h 18%, Pf growth 96h inconclusive, Shiga inhibitor 67* and CHX counter 38*.
Nc1ccc(-c2nc3ccccc3s2)cn1 was read as Pf growth 48h 275%, Pf growth 96h 292%, Shiga inhibitor 104* and CHX counter 24.
For Cc1cccc(-c2nsc(SCC(=O)NCc3ccc4c(c3)OCO4)n2)c1 the results were Pf growth 48h 20%, Pf growth 96h 49%, Shiga inhibitor -11 and CHX counter -2.
Screening O=C(Nc1ccn([C@H]2CC[C@@H](CO)O2)c(=O)n1)c1ccccc1 returned Pf growth 48h 45%, Pf growth 96h 93%, Shiga inhibitor 5 and CHX counter -4.
`COc1ccc(/C=C/C(=O)c2c(OC)cc(O)cc2OC)cc1` gave Shiga inhibitor 65* and CHX counter 36*.
CCCCNc1ccc(C(=O)OCCOCCOCCOCCOCCOCCOCCOCCOCCOC)cc1 was read as Pf growth 48h inconclusive and Pf growth 96h 11%.
Screening C#CCOCCOCCOCCNc1nc(N2CCOCC2)nc(N2CCN(C(=O)CCCCCCCCCCNC(=O)[C@@H]([C@H](C)CC)n3cc(CCCCCN)nn3)CC2)n1 returned Pf growth 48h 1.2µM* and Pf growth 96h 0.83µM*.
Screening O=C(O)c1ccc(N=Nc2c(-c3ccccc3)[nH]oc2=O)cc1 returned Pf growth 96h 6%, Shiga inhibitor 24 and CHX counter -4.
Cc1cc(NC2CCCC2)n2nc(C)c(-c3ccccc3)c2n1 was read as Pf growth 48h inconclusive, Pf growth 96h inconclusive, Shiga inhibitor 38 and CHX counter 29*.
CN1CCc2c(sc3c2C(=O)NC(c2ccccn2)N3)C1 (stereo not given) was read as Pf growth 48h 28%, Pf growth 96h -5%, Shiga inhibitor 2 and CHX counter 21*.
